Laboratory results reported in PMC4552634, “A New Set of Chemical Starting Points with Plasmodium falciparum Transmission-Blocking Potential for Antimalarial Drug Discovery” (PLoS ONE, 2015).
The campaign covered roughly 13,000 compounds. About 3,200 (25%) showed an effect of 50% or more. Some of the results follow.

Each compound was assayed on P. falciparum stage V gametocytes. Conditions: 48 h, 5 µM; inhibitor.
Parameters: BacTiter-Glo ATP luminescence viability of purified stage V gametocytes in 384-well plates, per cent inhibition versus DMSO

| SMILES | % Inhibition [%] |
| --- | --- |
| O=c1[nH]c(Cc2ccccc2)nc2ccc(Cl)cc12 [TCMDC-123986] | 41.17 |
| Cc1noc(-c2cccs2)c1C(=O)NCCc1cccc(Cl)c1 [TCMDC-124801] | 0.8455 |
| Fc1ccc2nc(-c3ccc(-c4ccc(CN5CCN(CCN6CCOCC6)CC5)cc4)s3)[nH]c2c1 [TCMDC-133935] | 8.438 |
| NS(=O)(=O)c1ccc(CNc2ccc3ncc(-c4ccc(Cl)cc4)n3n2)cc1 [TCMDC-136686] | 45.42 |
| Cc1cc(F)ccc1[C@H]1CNCCN1C(=O)N(C)C(C)(C)c1cc(C(F)(F)F)cc(C(F)(F)F)c1 [TCMDC-138568] | 62.57 |
| CN1CCN(c2ccnc3cc4ccccc4cc23)CC1 [TCMDC-124200] | 1.444 |
| Cc1ccc(-c2ccc3c(c2)C=C(C(=O)NCC2CCN(CC4CCN(C(=O)/C=C/c5ccc(Cl)c(Cl)c5)CC4)CC2)CCC3)cc1 [TCMDC-140646] | 108.7 |
| Cc1cc(NCc2ccccc2)nc(NCc2ccccc2)n1 [TCMDC-123662] | 26.39 |
| COc1cccc(CNC(=O)c2cccc(-c3cccc(CN4CCC(N5CCCC5)CC4)c3)n2)c1 [TCMDC-134417] | 25.8 |
| Cc1cc(NN=Cc2cccc(Cl)c2)c2ccccc2n1 [TCMDC-142060] | -14.77 |
| COc1cc2nc(N3CCN(c4cc(C)ccc4C)CC3)nc(N)c2cc1OC [TCMDC-125298] | -12.09 |
| CCCOc1cc2c(cc1OCCC)C(C=Cc1ccc(Cl)cc1Cl)=NC(C)C2.Cl (centres unmarked) [TCMDC-137448] | 86.79 |
| CC(O)C(=O)O.CCOc1ccc2nc3cc(N)ccc3c(N)c2c1 [TCMDC-123983] | 24.81 |
| CN1CC=C(c2c[nH]c3ccc(Br)cc23)CC1 [TCMDC-139098] | -11.28 |
| Cc1ccc(Nc2nc(C)cc(Nc3cccc(C#N)c3)n2)cc1 [TCMDC-133460] | 4.468 |
| CC(=O)N(C)/N=C/[C@H](CCc1ccccc1)NC(=O)[C@H](CC(C)C)NC(=O)c1cccc(OCCN2CCOCC2)c1 [TCMDC-135821] | 14.53 |
| Cc1cc(C)c(O)c(-c2cc(C(=O)Nc3ccc(S(=O)(=O)N4CC(C)OC(C)C4)cc3)[nH]n2)c1 (stereo not drawn) [TCMDC-125184] | -32.33 |
| CC(=O)Nc1nc(C(=O)Nc2cccc(-c3ccc(-c4nc5ccccc5[nH]4)cc3)c2)cs1 [TCMDC-137127] | 61.93 |
| O=C(Nc1cccc(-c2ccc(-c3nc4ccc(F)cc4[nH]3)cc2)c1)c1ccncc1 [TCMDC-136961] | -22.91 |
| O=C(Cn1c(CCc2cccc(F)c2F)nc(=O)c2ccccc21)N(CCCN1CCCC1)Cc1ccc(-c2ccc(C(F)(F)F)cc2)cc1 [TCMDC-141055] | 113.5 |
| COC(=O)C1=CNC=C(C(=O)OC)C1c1ccc(Cl)c([N+](=O)[O-])c1 [TCMDC-125154] | -60.53 |

| SMILES | % Inhibition [%] |
| --- | --- |
| COc1ccc2nccc([C@@H](O)CN3CCC(NCCOc4cc(F)cc(F)c4)CC3)c2c1 [TCMDC-140510] | 10.94 |
| CCc1ccc(C2CCN(CCCCNC(=O)c3ccc(NC(=O)c4ccc(Cl)cc4)cc3)CC2)cc1 [TCMDC-138351] | 54.3 |
| O=S(=O)(NC1=NCCC1)c1cccc(Nc2nc(C(F)(F)F)nc3ccccc23)c1 [TCMDC-124821] | -4.384 |
| CS(=O)(=O)NCCCNCc1ccc(-c2ccc(-c3nc4cc(C(F)(F)F)ccc4[nH]3)s2)cc1.O=C(O)C(F)(F)F [TCMDC-133076] | -24.74 |
| O=C(NCCCCN1CCC(c2c[nH]c3ccccc23)CC1)c1sc(-c2ccc(C(F)(F)F)cc2)nc1CO [TCMDC-138780] | -12.54 |
| Cc1cc(N/N=C/c2cccc([N+](=O)[O-])c2)c2ccccc2n1 [TCMDC-123977] | 89.22 |
| O=[N+]([O-])c1ccc(Nc2nc(NCc3ccccc3)nc(N/N=C/c3ccccc3[N+](=O)[O-])n2)cc1 [TCMDC-124208] | 9.563 |
| CC1CCCCN1CCCNC(=O)c1cccc(-c2cc3cc(Cl)c(Cl)cc3[nH]2)c1 (centres unmarked) [TCMDC-141291] | -28.41 |
| Cc1cccc(Cn2nc(-c3ccccc3)c(N3CCCCC3)cc2=O)c1 [TCMDC-125526] | -20.8 |
| CCCCNc1cc(NCCCC)c2c(n1)[nH]c1ccccc12 [TCMDC-131827] | -13.41 |
| COc1ccc(CN2CCC(NCc3cccc([N+](=O)[O-])c3)CC2)cc1 [TCMDC-141201] | 64.68 |
| COc1ccc(CNC2CCN(C)CC2)cc1-c1ccc(S(=O)(=O)NCc2ccccc2)cc1 [TCMDC-132244] | 110.3 |
| CC(=O)Nc1ncc(C(=O)Nc2ccc(-c3cccc(-c4nc5ccc(C(F)(F)F)cc5[nH]4)c3)cc2)s1 [TCMDC-136919] | -27.65 |
| Cc1cc(N2CCCC2)nc(Nc2ccc(NC(=O)C3CCCC3)cc2)n1 [TCMDC-124964] | -12.42 |
| c1cncc(Oc2ccc(Nc3ccnc4cc(-c5cccc(CN6CCCCC6)c5)ccc34)cc2)c1 [TCMDC-138491] | 61.6 |
| COc1ccc(Nc2nc(N/N=C/c3ccc(O)cc3)nc(Nc3ccc([N+](=O)[O-])cc3)n2)cc1 [TCMDC-124127] | -40.32 |
| CC(C)Cn1cc(C2CCN(CCN3CCC(CNC(=O)c4ccc(NC(=O)c5ccc(Cl)cc5)cc4)CC3)CC2)c2ccccc21 [TCMDC-138865] | 102.8 |
| CC1CCN(CC[C@H]2CCCN2S(=O)(=O)c2cccc(NC(=O)c3ccc(-c4ccccc4)cc3)c2)CC1 [TCMDC-141076] | -81.19 |
| CC(C)CCN(Cc1cncn1Cc1cccc(Cl)c1)C(=O)c1cncc(-c2ccccc2)c1 [TCMDC-132465] | 21.61 |
| CN1CCN(c2cc3c(cc2Cl)CCN3C(=O)Cc2ccc(Cl)c(NC(=O)Nc3cccc(C#N)c3)c2)CC1 [TCMDC-139474] | 3.911 |
